The nature of assay [1]: qHTS profiling of the MIPE4 collection as inhibitors of Plasmodium falciparum (DD2) proliferation (Rep 2) (AID 743346; call rule not given here). As to conditions: P. falciparum Dd2 in erythrocytes, SYBR Green DNA, 72 h; at 28.5 µM unless noted. In outline:
(§1)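 Parasite DNA was quantified by SYBR Green I fluorescence (ex 485, em 535 nm) after overnight lysis in saponin/Triton buffer at room temperature. Cultures at 0.3% parasitemia and 2.5% hematocrit were first exposed to compound for 72 h at 37 C; signals were normalised to artemisinin (0.29 uM) and vehicle wells.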

A short description of assay [2]: qHTS profiling of the MIPE4 collection as inhibitors of Plasmodium falciparum (HB3) proliferation (AID 743347; call rule not given here;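 also: plate controls were DMSO vehicle wells for no effect and artemisinin wells for full effect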). To be noted: P. falciparum HB3 in erythrocytes, SYBR Green DNA, 72 h; at 28.5 µM unless noted. Summed up:
as §1

A short description of assay [3]: High-throughput drug toxicity screening in the BPDCN cell line Gen2.2 (AID 1224824; call rule not given here;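 also: cells exposed to compounds for 48 h before reading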). As to conditions: Gen2.2 BPDCN cells; at 45.8 µM (top of the series) unless noted. Summed up: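 Gen2.2 cells, 500 per well in phenol red-free RPMI with 10% FBS, exposed to compounds 48 h at 37 C, 5% CO2; viability by CellTiter-Glo luminescence. Percent activity scaled to DMSO (100%) and 9.2 uM bortezomib final (0%).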

Assay [4] in a line: High-throughput drug toxicity screening in the BPDCN cell line Cal-1 (AID 1224825; call rule not given here). To be noted: Cal-1 BPDCN cell viability, qHTS; at 45.8 µM (top of the series) unless noted. In outline: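 Percent activity derived from CellTiter-Glo luminescence, scaling DMSO to 100% and 9.2 uM final bortezomib to 0%. BPDCN Cal-1 cells (500/well, RPMI plus 10% FBS) incubated with compounds 48 hours at 37C before reading.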

A short description of assay [5]: qHTS assay for measurement of the activity of small molecule inhibitors on Zika virus induced Caspase-3 activity in human iPSC derived neural progenitor cells (hNPCs) (AID 1224857). Also: % of control where 0% means no effect; nearly all actives have a fitted effect of over 65% in size. Summed up: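 Percent inhibition of virus-induced caspase-3/7 luminescence (Caspase-Glo), scaled between uninfected cells and Zika-infected cells. hNPCs received compound 1 hr before ZIKV at 2 FFU/cell, with 6 hours infection at 37 C.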

A short description of assay [6]: qHTS assay for measurement of the activity of small molecule inhibitors on Zika virus induced Caspase-3 activity in human astrocytoma cells (AID 1224859).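 Also: plate controls were ZIKV-infected untreated cells for no effect and uninfected cells for full effect.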 In outline:
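Luminescent caspase-3/7 read-out (30 min reagent, room temperature) in human SNB-19 cells infected 6 h with ZIKV (2 FFU/cell) after 1 h compound pre-incubation; Data were normalised to uninfected and infected wells.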

Assay [7] can be described thus: qHTS Screen of the MIPE 4.0 Collection Against Ewings Sarcoma (TC71) (AID 1259253). Also: nearly all actives have a fitted effect of over 40% in size. Also: potency is read from the fitted curve at half-maximal effect. In outline: (§2)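 Cells plated in serum-containing RPMI (5% FBS) and treated with compound dilutions for 48 h. Readout luminescent viability; normalization relied on vehicle (no inhibition) and media-only columns (full inhibition).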
The nature of assay [8]: qHTS Screen of the MIPE 4.0 Collection Against Ewings Sarcoma (EW8) (AID 1259255). Also: nearly all actives have a fitted effect of over 35% in size. Also: potency is read from the fitted curve at half-maximal effect.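 As to viability: 100% = DMSO-treated cells and 0% = medium-only wells without cells.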 In outline: as §2
Assay [9] is described as follows: qHTS Screen of the MIPE 4.0 Collection Against Ewings Sarcoma (TC32) (AID 1259256). Also: nearly all actives have a fitted effect of over 45% in size. Also: potency is read from the fitted curve at half-maximal effect. In outline:
as §2

Assay [10] can be described thus: qHTS assay to identify small molecule inhibitors of chordoma cells - UCH-2 (AID 1259356). Also: % is scaled to controls: 0 for no effect and ±100 for the full control effect.
Assay [11] is described as follows: P-glycoprotein substrates identified in KB-8-5-11 adenocarcinoma cell line, qHTS therapeutic library screen (AID 1346987). Also: % is scaled to controls: 0 for no effect and ±100 for the full control effect; nearly all actives have a fitted effect of over 65% in size. Summed up: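 In this qHTS, P-gp-rich KB-8-5-11 cells received library compounds across a concentration range. Viability was quantified by luminescence after 72 h at 37 degree C.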
Assay [12] can be described thus: qHTS Screen of the MIPE 4.0 Collection Against Ewings Sarcoma (RDES) (AID 1259252). Also: nearly all actives have a fitted effect of over 35% in size. Also: potency is read from the fitted curve at half-maximal effect. Summed up: as §2
Assay [13] can be described thus: qHTS assay to identify small molecule inhibitors of chordoma cells - UCH-1 (AID 1259355). Also: % is scaled to controls: 0 for no effect and ±100 for the full control effect; nearly all actives have a fitted effect of over 55% in size. Summed up: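 800 cells/well, overnight attach; compounds pinned at 15 concs, then auranofin/camptothecin/doxorubicin/rubitecan/topotecan combo added; 48hr 37 C, 5% CO2; CellTiter-Glo, 30min RT, luminescence.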
The nature of assay [14]: Identifying Small Molecule Inhibitors of Pancreatic Cancer Stem Cells (SN12C, Adherent) (AID 1259358).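 Also: cell survival measured after 48 h of compound exposure.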 Summed up: (§3)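 Pre-formed 14-day tumor spheroids or adherent cells dosed and incubated 48 h, 37C, 5% CO2. Viability assessed by CellTiter-Glo.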
Assay [15] is described as follows: Identifying Small Molecule Inhibitors of Pancreatic Cancer Stem Cells (SN12C, Spheroid) (AID 1259360).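 Also: 100% = DMSO-treated cells and 0% = wells without cells.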 To be noted: Potency: SN12C spheroid viability. In outline: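 Luminescent ATP readout (CellTiter-Glo) quantifies surviving cells after a 48 h drug incubation. Normalization uses DMSO wells as no inhibition and media-only wells as full inhibition; bortezomib served as positive control.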

A short description of assay [16]: Identifying Small Molecule Inhibitors of Pancreatic Cancer Stem Cells (A278, Adherent) (AID 1259361).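 Also: viability read after 48 h compound exposure; 100% = DMSO-treated cells and 0% = cell-free media-only wells; nearly all actives have a fitted effect of over 35% in size.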 In outline:
as §3

Assay [17] can be described thus: P-glycoprotein substrates identified in KB-3-1 adenocarcinoma cell line, qHTS therapeutic library screen (AID 1346986). Also: nearly all actives have a fitted effect of over 60% in size. As to conditions: KB-3-1 parental cells viability, CellTiter-Glo, 72 h; at 44.5 µM (top of the series). Summed up: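 Dose-response cytotoxicity, KB-3-1 vs P-gp-high KB-8-5-11, no colchicine in assay medium. Read: CellTiter-Glo at 72 h.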

Inconclusive results are not listed. Calls of active or inactive are those of the source. Unless noted, calls follow the shape of the dose curve; as a rule, active = well fitted curve in the direction sought with a large enough effect; inconclusive = small, poorly fitted or top-dose-only effect, or another doubt; inactive = no such curve, though single readings can be large; an effect the other way counts as inactive or inconclusive.

As to `COc1ccc(C(=O)CC(=O)c2ccc(C(C)(C)C)cc2)cc1`, in [1], the parasite growth, % of control (lower = inhibition) is 6.24%. Also, the growth, % of control in assay [2] came out at 2.68%. Also, the cell viability, % of control (lower = more cytotoxic) in [3] was determined as 5.71%. For the same molecule, in assay [4], the viability (% of control) was 5.54%. The Potency entry in [5], in assay [6], in [10] and in [11] was “inactive” each time. Besides, the Potency in assay [7] was 1.66 µM (active); in assay [8], 2.09 µM (active); in assay [9] it was 1.66 µM (active).

As for `Cc1ccc(S(=O)(=O)N[C@@H](Cc2ccccc2)C(=O)CCl)cc1`, the parasite growth, % of control (lower = inhibition) in assay [1] worked out at 79.2%. The molecule also yielded a growth, % of control in [2] of 84.3%. Moreover, the cell viability, % of control (lower = more cytotoxic) in assay [3] stood at 4.27%. Also, in assay [4], the viability (% of control) came to 3.45%. Moreover, the Potency entry in assay [5] and in assay [6] was “inactive” each time. Further, the Potency in [12] was 26.4 µM (active); in [7], 18.7 µM (active); in assay [8], 16.6 µM (active).

`O=C(O)c1cccnc1`: in [1], the parasite growth, % of control (lower = inhibition) stood at 95.2%. The growth, % of control in assay [2] was found to be 87.4%. Moreover, the cell viability, % of control (lower = more cytotoxic) in assay [3] stood at 127%. Moreover, the viability (% of control) in [4] is 87.6%. For the same molecule, the Potency result in [5], in assay [6], in [7], in assay [8], in [13] and in [10] was “inactive” throughout. Further, the Potency result in assay [11] is “inactive”.

Turning to `CCCOc1ccc(C(=O)OCCN(CC)CC)cc1N`, the parasite growth, % of control (lower = inhibition) in [1] worked out at 111%. Moreover, the growth, % of control in assay [2] came to 63.6%. The cell viability, % of control (lower = more cytotoxic) in assay [3] stood at 177%. Further, the viability (% of control) in assay [4] was determined as 105%. In addition, the Potency entry in [5], in assay [6], in assay [12], in assay [7], in assay [8] and in assay [9] was “inactive” throughout. The Potency entry in [11] is “inactive”.

In the case of `CCN(CC)CCn1c(=O)c(Cc2ccc(OC)cc2)nc2ccccc21`, in assay [1], the parasite growth, % of control (lower = inhibition) was found to be 28.1%. This molecule returned a growth, % of control in assay [2] of 149%. Moreover, the cell viability, % of control (lower = more cytotoxic) in assay [3] amounted to 115%. In [4], the viability (% of control) was 94.1%. Besides, the Potency entry in assay [5], in [6], in assay [7], in assay [8], in assay [9] and in assay [14] was “inactive” throughout. Moreover, the Potency result in assay [15] and in assay [11] was “inactive” throughout. Besides, in assay [16], the IC50 (viability decrease) entry is “inactive”. For the same molecule, the outcome in assay [17] was inactive.

With `NC(=O)c1cccnc1`, the parasite growth, % of control (lower = inhibition) in assay [1] is 122%. In addition, the growth, % of control in assay [2] was determined as 105%. In addition, the cell viability, % of control (lower = more cytotoxic) in assay [3] turned out to be 114%. Also, the viability (% of control) in assay [4] was found to be 101%. Also, the Potency entry in assay [5], in assay [6], in [7], in [8], in assay [9] and in assay [10] was “inactive” each time.

For the molecule `Cc1cccc(N(C)C(=S)Oc2ccc3ccccc3c2)c1`, in assay [1], the parasite growth, % of control (lower = inhibition) was 51.6%. The growth, % of control in assay [2] came out at 50.4%. The cell viability, % of control (lower = more cytotoxic) in assay [3] worked out at 227%. In addition, the viability (% of control) in assay [4] stood at 79.3%. Further, the Potency entry in assay [5], in [6], in [7], in assay [8], in assay [9] and in assay [13] was “inactive” in each case. Further, the Potency result in assay [10] and in assay [11] was “inactive” each time. In addition, in assay [17], the outcome was inactive.

Regarding `NCCCC(O)(P(=O)(O)O)P(=O)(O)O`, the parasite growth, % of control (lower = inhibition) in [1] is 114%. This molecule also came in with a growth, % of control in assay [2] of 117%. Also, the cell viability, % of control (lower = more cytotoxic) in [3] came to 169%. Moreover, the viability (% of control) in assay [4] worked out at 97.8%. Besides, the Potency entry in assay [5], in assay [6], in [7], in assay [8], in assay [9] and in [13] was “inactive” in each case. Moreover, the Potency entry in [10] and in [11] was “inactive” throughout.

Consider `CC1=C(C(=O)O)N2C(=O)[C@@H](NC(=O)C(N)c3ccccc3)[C@H]2SC1` (stereo partly specified), for which, in assay [1], the parasite growth, % of control (lower = inhibition) amounted to 151%. The growth, % of control in [2] was determined as 108%. For the same molecule, the cell viability, % of control (lower = more cytotoxic) in assay [3] amounted to 114%. In [4], the viability (% of control) stood at 12.1%. Also, the Potency result in [5], in [6], in [7], in assay [8], in assay [9] and in assay [11] was “inactive” each time. Moreover, the result in assay [17] was inactive.

Consider `Nc1ccc(S(=O)(=O)Nc2ccccn2)cc1`, for which, in assay [1], the parasite growth, % of control (lower = inhibition) turned out to be 84.7%. In assay [2], this molecule returned a growth, % of control of 54.6%. In addition, in [3], the cell viability, % of control (lower = more cytotoxic) was determined as 123%. Also, in assay [4], the viability (% of control) was 112%. Further, the Potency entry in assay [5], in assay [6], in assay [7], in [8] and in [10] was “inactive” each time.

Values taken from PubChem BioAssay (NCATS).
